In all, about 39,000 compounds went through this assay and about 3,300 (8.5%) were called active. The entries come from a sample that favours actives as a whole.
tested on: HepG2; test: cytotoxicity call (relative viability < 0.9); details: 10 µM

Structure (SMILES) | cytotoxicity call
CCCNC(=O)Nc1ccc2c(c1)OC[C@H](C)N(Cc1ccc(-c3ccccn3)cc1)C[C@@H](C)[C@@H](OC)CN(C)C2=O | inactive
O=C(OC[C@H]1O[C@@H](OC(=O)c2cc(O)c(O)c(O)c2)[C@H](OC(=O)c2cc(O)c(O)c(O)c2)[C@@H](OC(=O)c2cc(O)c(O)c(O)c2)[C@@H]1OC(=O)c1cc(O)c(O)c(O)c1)c1cc(O)c(O)c(O)c1 | active
NNC(=O)c1cccc(C(F)(F)F)n1 | inactive
C[C@H]1CN([C@@H](C)CO)C(=O)c2cc(NS(=O)(=O)c3ccc(F)cc3)ccc2O[C@@H]1CN(C)Cc1ccc(-c2ccccc2)cc1 | active
O=C(N/N=C/[C@H](O)[C@@H](O)[C@H](O)[C@H](O)CO)c1ccccc1O | inactive
C[C@@H]1CCCCO[C@H](CN(C)S(=O)(=O)c2cccs2)[C@@H](C)CN([C@H](C)CO)C(=O)c2cc(NC(=O)Nc3cccc4ccccc34)ccc2O1 | inactive
COc1ccccc1S(=O)(=O)N[C@H]1C=C[C@H](CC(=O)N2CCOCC2)O[C@@H]1CO | inactive
Cc1ccc(S(=O)(=O)Nc2ccc3c(c2)C(=O)N([C@H](C)CO)C[C@H](C)[C@@H](CN(C)CC2CCCCC2)OCCCC[C@H](C)O3)cc1 | inactive
C[C@H]1CN([C@@H](C)CO)C(=O)Cc2cc(NC(=O)CCN3CCOCC3)ccc2O[C@H]1CN(C)S(=O)(=O)c1cn(C)cn1 | inactive
C[C@H]1CN([C@@H](C)CO)C(=O)c2cc(C#Cc3ccncc3)cnc2O[C@H]1CN(C)C(=O)c1ccccc1F | inactive
C=CCOC(=O)[C@@H]1[C@H]2C(=O)O[C@H](c3ccccc3)[C@H](c3ccccc3)N2[C@H](c2ccc(OCCOC(=O)[C@@H]3C[C@@H]4C(=O)NCC(=O)N4[C@@H]3c3cccc(OCCO)c3)cc2)[C@@]12C(=O)Nc1ccccc12 | inactive
C[C@H]1CN([C@@H](C)CO)C(=O)Cc2cc(N(C)C)ccc2O[C@H]1CN(C)S(=O)(=O)c1ccc(F)cc1 | inactive
CCS(=O)(=O)Nc1ccc2c(c1)/C(=C(/Nc1ccc(CN3CCCCC3)cc1)c1ccccc1)C(=O)N2 | active
Cc1cc(C)c2c(c1)[C@@H](N(Cc1cc(C(F)(F)F)cc(C(F)(F)F)c1)c1nnn(C)n1)CCCN2C[C@H]1CC[C@H](C(=O)O)CC1 | active
OC[C@H]1CN(Cc2ccccc2)CCO1 | inactive
C[C@@H]1CN([C@H](C)CO)C(=O)Cc2cc(NC(=O)Cn3cnnn3)ccc2O[C@@H]1CN(C)C(=O)Nc1ccc(F)cc1 | inactive
COc1ccc(S(=O)(=O)N(C)C[C@@H]2Oc3c(NS(=O)(=O)c4ccccc4)cccc3C(=O)N([C@H](C)CO)C[C@@H]2C)cc1 | inactive
CC(C)NC(=O)Nc1ccc2c(c1)C(=O)N([C@H](C)CO)C[C@@H](C)[C@H](CN(C)C(=O)Nc1cccc3ccccc13)OCCCC[C@H](C)O2 | inactive
CCC(C)C1OC2(C=CC1C)CC1CC(CC=C(C)C(OC3CC(OC)C(OC4CC(OC)C(NC(C)=O)C(C)O4)C(C)O3)C(C)C=CC=C3COC4C(O)C(C)=CC(C(=O)O1)C34O)O2 (stereo unspecified) | inactive
CN1C(=O)c2cc(NC(=O)Nc3ccccc3F)ccc2OC[C@H]2O[C@H](CC(=O)NCc3ccc(-c4ccccc4)cc3)CC[C@H]21 | inactive
CC(C)NC(=O)Nc1ccc2c(c1)C(=O)N([C@H](C)CO)C[C@@H](C)[C@H](CN(C)Cc1ccc(C(=O)O)cc1)O2 | inactive

Structure (SMILES) | cytotoxicity call
C[C@H](CO)N1C[C@H](C)[C@@H](CN(C)C(=O)Nc2ccc(C(F)(F)F)cc2)OCCCC[C@H](C)Oc2ccc(NC(=O)NC3CCCCC3)cc2C1=O | inactive
COc1ccc(S(=O)(=O)N(C)C[C@@H]2OCc3cnnn3CCCC(=O)N([C@H](C)CO)C[C@@H]2C)cc1 | inactive
Cc1ccc(S(=O)(=O)Nc2ccc3c(c2)CC(=O)N([C@H](C)CO)C[C@H](C)[C@H](CN(C)Cc2ccc(C(F)(F)F)cc2)O3)cc1 | active
COc1ccc(/C=C/CN2CCC(C(=O)N[C@@H](c3ccc(F)cc3)c3ccc4ccccc4n3)CC2)cc1 | active
C[C@H](CO)N1C[C@H](C)[C@H](CN(C)S(=O)(=O)c2ccccc2)Oc2ccc(NC(=O)c3ccncc3)cc2C1=O | inactive
C[C@H]1CN([C@@H](C)CO)C(=O)Cc2cc(NS(=O)(=O)c3ccc(Cl)cc3)ccc2O[C@@H]1CN(C)Cc1ccc(Cl)c(Cl)c1 | inactive
C[C@@H]1CCCCO[C@@H](CN(C)Cc2ccccc2)[C@H](C)CN([C@H](C)CO)C(=O)c2cc(NC(=O)c3ccccc3)ccc2O1 | inactive
C[C@H]1CCCCO[C@@H](CN(C)S(=O)(=O)c2ccc(F)cc2)[C@@H](C)CN([C@@H](C)CO)C(=O)c2cc(NC(=O)Nc3ccc(F)cc3)ccc2O1 | inactive
CC(C)NC(=O)N(C)C[C@H]1Oc2c(NC(=O)NC3CCCCC3)cccc2C(=O)N([C@H](C)CO)C[C@H]1C | inactive
Cn1c(=O)c2c(ncn2CCNC2=NCCC2)n(C)c1=O | inactive
CC(=O)OCC(=O)NCCCOc1cccc(CN2CCCCC2)c1.Cl | inactive
COc1ccc(S(=O)(=O)N(C)C[C@@H]2OCCCC[C@H](C)Oc3ccc(NC(=O)Nc4c(C)noc4C)cc3C(=O)N([C@H](C)CO)C[C@@H]2C)cc1 | inactive
C[C@@H]1CCCCO[C@H](CN(C)Cc2ccccc2)[C@H](C)CN([C@H](C)CO)C(=O)c2cc(NS(=O)(=O)c3ccc(Cl)cc3)ccc2O1 | active
O=C(C[C@H]1CC[C@@H]2NC[C@H](O)COC[C@H]2O1)NCCN1CCCCC1 | inactive
COc1ccc(S(=O)(=O)Nc2ccc3c(c2)CC(=O)N([C@H](C)CO)C[C@@H](C)[C@H](CN(C)C)O3)cc1 | inactive
C[C@@H]1CN([C@@H](C)CO)C(=O)Cc2cc(NC(=O)Cc3ccccc3)ccc2O[C@@H]1CN(C)S(=O)(=O)c1ccccc1 | inactive
CC(C)c1cn(CC[C@@H]2CC[C@H](N)[C@@H](CO)O2)nn1 | inactive
C[C@H](CO)N1C[C@H](C)[C@H](CN(C)C(=O)Nc2ccccc2)Oc2ccc(NC(=O)CCN3CCOCC3)cc2CC1=O | inactive
O=C(C[C@@H]1CC[C@H]2[C@@H](COC[C@H](O)CN2S(=O)(=O)c2cccc(F)c2)O1)NCCCN1CCOCC1 | inactive
C[C@H](CO)N1C[C@H](C)[C@H](CN(C)Cc2ccc(Cl)c(Cl)c2)Oc2ccc(NC(=O)Nc3ccc(C(F)(F)F)cc3)cc2CC1=O | inactive
